# HIF-2a inh = blocks HIF-2a reporter activity; 360,000 tested, 0.72% active; 786-0 RCC cells HIF-2a reporter, luciferase luminescence, overnight; inhibition, % at 18.8 µM;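 active = inhibition of the luminescence signal of 40% or more relative to plate controls, in a single-dose primary screen at 18.75 µM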
# TWEAK-Fn14 inh = blocks TWEAK-Fn14 interaction in a reporter cell assay | 360,000 tested, 2% active | AID 1159606 | TWEAK-stimulated Fn14 reporter cells, luciferase luminescence, 8 h | inhibition, % at 10 µM; in the data active = inhibition above about 50%
# TROY signal inh = TROY signaling inhibition; Q293 LMP1-TROYcd NF-kB luciferase reporter, 4 h; inhibition, % at 10 µM; 360,000 tested, 0.98% active; AID 1347056;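 active = compounds whose plate-normalised and pattern-corrected inhibition of the luciferase reporter signal at the single screening dose is 50% or more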
# Peg3 promoter = inhibitors of Peg3 promoter; HeLa PEG-Prom luciferase reporter, luminescence, overnight; inhibition, % at 20 µM; 360,000 tested, 1.7% active;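 active = inhibition of at least 50% at 20 µM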
# MITF TRPM1 inh = inhibitors of MITF-driven TRPM1 promoter in melanoma cells; 330,000 tested, 0.83% active; inhibition, % at 12.5 µM; SK-MEL-5 TRPM1 promoter luciferase, 24 h;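 active = mean inhibition across replicates of 60% or more, whatever share of single replicates reaches that level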
# EBV LMP1 NFkB = inhibitors of Epstein-Barr LMP1-induced NF-kappaB reporter | LMP1-induced NF-kappaB luciferase reporter cells, luminescence | 350,000 tested, 0.69% active | inhibition, % at 12.5 µM; in the data active = inhibition above about 41%;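 also: 0% = neutral control wells and 100% = reference inhibitor control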
# * hit, by the source's call; ? = inconclusive; . = no result shown; ! = not active in a repeat. In the library only some 4% were active in any assay of this set; here they are far more common.
SMILES,HIF-2a inh,TWEAK-Fn14 inh,TROY signal inh,Peg3 promoter,MITF TRPM1 inh,EBV LMP1 NFkB
N#Cc1ccc(CN2CCN(C(=O)CN3C(=O)NC4(CCCC4)C3=O)CC2)cc1,8.8,12.1,-3.5,-2.5,15.4,8.6
Cc1nc2ccccn2c1-c1ccnn1S(=O)(=O)c1ccc(F)cc1,37.7,51.8*,16.5,32.7,11.0,-9.0
CC1(c2nnc(-c3ccc(Cl)cc3)o2)CC(c2cccnc2)=NO1 (stereo not given),3.8,9.2,-40.6,-5.5,-4.0,0.7
Cc1cc(C)c(S(=O)(=O)/N=C2\C=C(Nc3ccc(C(=O)O)cc3)C(=O)c3ccccc32)c(C)c1,-14.0,96.5*,62.4*,103.3*,77.8*,8.9
Cc1ccc(S(=O)(=O)N2[C@@H](c3ccccc3)C(C(=O)O)=CC[C@H]2c2ccc(Cl)c(Cl)c2)cc1,22.6,32.7,32.2,9.4,2.6,-7.6
Cc1ccc(NS(=O)(=O)c2cc(NC(=O)c3ccc4c(c3)NC(=O)CS4)ccc2Cl)c(C)c1,34.3,66.3*,48.6,52.0*,-2.7,6.7
CC(C)c1ccc(CC(=O)N2CCC2(C)C(=O)Nc2cccc(C#N)c2)cc1 (stereo not given),9.5,11.5,18.4,7.1,.,.
CC(C(=O)N1c2ccccc2CC1C)N1CCN(S(=O)(=O)c2ccccc2F)CC1 (stereo not given),-3.7,7.1,6.4,-4.8,7.1,-13.3
COC(=O)c1cc(C)nc2c1C(=O)C(=O)C=C2N1CCOCC1,82.6*,103.2*,43.2,100.1*,84.0*,13.5
CCc1ccccc1NC(=O)CCS(=O)(=O)c1ccc(Br)cc1,6.0,70.0*,-15.7,11.4,12.1,-6.8
O=C(CCc1nc(-c2ccccc2F)no1)Nc1ccc(Oc2ccccc2)cc1,6.1,52.5*,43.6,16.2,8.3,6.6
O=C(Cc1ccc(Cl)cc1)NCC(=O)N1CCCCC1,8.5,-4.5,10.5,9.1,-1.6,45.5*
Cc1ccc(NC(=O)CSc2nn(-c3ccccc3)c(=S)s2)cc1S(=O)(=O)N(C)C,19.8,78.8*,49.1,11.0,20.5,16.7
Cc1ccc(S(=O)(=O)C2(C(=O)N3CCN(c4ccccc4F)CC3)CC2)cc1,4.4,65.9*,5.7,15.0,-6.8,0.7
CCC(=O)NC(c1cc(Cl)c2cccnc2c1O)C1CC1 (stereo not given),15.4,17.1,4.4,35.9,33.5,40.3*
Cc1cc2ncn(CCOc3ccccc3C#N)c2cc1C,-39.6,54.5*,.,-32.0,-12.8,-7.5
CCOC(=O)c1c(C)[nH]c(C2=NNC(=Nc3ccccc3OC)SC2)c1C,-213.0,51.2*,42.3,-230.0,-48.0,-26.9
CCOc1ccccc1-n1nnnc1SCC(=O)NC(=O)Nc1ccc2c(c1)OCCO2,6.1,69.6*,24.7,-2.7,-0.4,2.2
CNC(=O)CSc1nc2cc(S(=O)(=O)Nc3ccccc3OC)ccc2o1,-0.8,39.1,14.8,5.8,-10.5,-0.4
Cc1ccc(-c2noc(CCC(=O)NCC3CCCO3)n2)cc1 (stereo not given),-8.5,14.8,-26.4,-0.1,8.4,6.6
CC1(C(=O)Nc2cccc(C#N)c2)CCN1C(=O)Cc1ccc(-c2ccccc2)cc1 (stereo not given),17.7,57.0*,22.8,28.8,.,.
CCOC(=O)c1cccc(C2=CC(=O)C[C@H](c3ccc(OC)cc3)C2)c1,-260.8,-44.2,-70.3,-266.2,-31.4,-16.4
CC(=O)c1ccc2ccccc2c1OC(=O)c1ccncc1,-11.0,-0.8,17.5,-10.2,.,-4.0
CC(=O)N[C@H]1C(O)O[C@H](CO)[C@@H](O)[C@@H]1O (stereo not given in full),7.0,-7.0,5.8,0.1,6.2,-3.2
CC(C)c1ccc(CC(=O)N2CCC2(C)C(=O)Nc2ccc3c(c2)OCO3)cc1 (stereo not given),-74.4,-10.7,3.7,-58.2,.,.
SMILES,HIF-2a inh,TWEAK-Fn14 inh,TROY signal inh,Peg3 promoter,MITF TRPM1 inh,EBV LMP1 NFkB
Cc1ccc2nc(-c3ccc(SCC(=O)N4CCc5ccccc54)nc3)[nH]c2c1,-222.8,53.0*,-60.2,-280.1,-58.8,-70.1
COc1cccc(N=Nc2ccc(O)c3ncccc23)c1,-123.4,52.4*,-28.3,-90.8,52.1,68.7*
CCOc1cc(/C=C2/C(=O)ON=C2C)ccc1OCc1ccc(F)cc1,-1.2,0.3,-12.2,65.0*,?,-0.2
CCN(CC)S(=O)(=O)c1ccc(N2CCc3cc(OC)c(OC)cc3C2)nc1,3.0,20.3,-1.3,3.2,8.3,7.6
CCCCOc1ccc(C(=O)Nc2cccc(-n3cnnn3)c2)cc1OC,-4.3,-17.6,0.2,0.7,-2.2,-14.5
COc1cccc(/C=C(\C#N)c2nc3ccccc3[nH]2)c1OCC(=O)O,-116.6,99.0*,-7.8,-33.3,.,-6.4
Cc1[nH]n(-c2ccccc2)c(=O)c1C(C[N+](=O)[O-])c1ccc(Br)cc1 (stereo not given),28.5,14.4,4.8,102.8*,82.8*,11.1
COC(=O)c1c(C)[nH]c(C(=O)C(C)OC(=O)c2cnc(C)cn2)c1C (stereo not given),10.6,-11.4,7.7,7.1,9.3,1.2
COc1cc(/C=C(/C#N)C(=O)NCCc2c[nH]c3ccccc23)ccc1OCc1ccccc1F,1.2,-12.1,5.0,89.4*,32.6,2.5
COC(=O)NC(=C(Cl)Cl)S(=O)(=O)c1ccccc1,-14.9,68.6*,-0.2,46.9,31.3,-137.1
CCOC(=O)c1c(C)[nH]c(C(=O)OCCOc2ccc(Cl)cc2)c1C,-145.3,-11.8,-3.0,-157.1,4.1,1.4
CC1C(O)=C(c2ccccc2)P(=O)(Cc2ccccc2)C1C (stereo not given),8.7,-2.8,7.9,.,.,.
NC(=O)OCC(COC(N)=O)c1ccccc1,-6.4,14.2,7.0,-4.0,11.2,68.5*!
Cc1ccc2oc(C(=O)N(C)Cc3ccc(C)o3)c(C)c2c1,-134.5,4.6,-34.3,-92.0,-30.8,-15.7
CN(C)c1ncnc2c1ncn2[C@H]1CN(Cc2cccs2)C[C@@H](CO)O1,16.4,5.5,-7.3,8.9,.,.
CCOc1cc2[nH]c(=S)n(CCc3ccc(OC)c(OC)c3)c(=O)c2cc1OCC,12.5,-3.0,-1.3,64.0*,17.7,-29.6
CCc1nnc(NC(=O)CSc2ccc(-c3nc4ccc(C)cc4[nH]3)cn2)s1,-153.2,5.7,-28.7,-258.9,20.2,-20.2
Cc1ccc(NC(=O)NCC2CCN(Cc3cccc(Cl)c3)CC2)cc1Cl,4.5,-6.8,26.0,83.1*,51.5,5.9
CCCCn1c(NC(=O)c2ccco2)c(S(=O)(=O)c2ccc(C)cc2)c2nc3ccccc3nc21,2.5,72.1*,66.0*,28.9,-8.7,9.2
COc1ccc2cc3cc(C(=O)Nc4ccccc4N4CCN(C)CC4)oc3nc2c1,54.7*,33.9,-11.7,114.9*,66.3*,0.1
O=S(=O)(Nc1ccccc1)c1ccc(-c2cnc(C3CC3)o2)cc1,3.4,25.8,19.0,16.9,26.4,8.3
CCN(CC)CCNC(=O)C12CC3CC(CC(C3)C1)C2,11.3,-11.3,6.9,6.5,-7.0,-4.8
Cn1cc([N+](=O)[O-])c(C(=O)Nc2ccc(-c3nc4ccccc4o3)cc2)n1,-34.6,-15.6,-68.9,50.6*,48.6,-21.6
Oc1c(C(c2ccccn2)N2CCCCC2)cc(Cl)c2cccnc12 (stereo not given),12.6,9.7,2.4,22.7,25.1,-1.4

# Screens (PubChem)
